According to PubChem BioAssay (NCI):
This is part of a sample that, as a whole, favours compounds with a hit. Of some 83,000 tested, about 20% had one in any assay.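 Interpretation: 100, growth as untreated; towards 0, rising growth inhibition; 0, no net growth; 0 to -100, cell death. Compounds scoring below 10 were considered active.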 A number with no mark means an inactive call. Active and inactive are the calls of the source.

Columns and labels:
Experiment in all cases: NCI-60 one-dose screen, 48 h (100 = growth as untreated, 0 = no growth, -100 = all killed)
Conditions in all cases: 10 µM unless noted
[1] = tested on: SK-MEL-2 melanoma
[2] = tested on: EKVX NSCLC
[3] = tested on: SN12C renal
[4] = tested on: UO-31 renal
[5] = tested on: TK-10 renal
[6] = tested on: ACHN renal
[7] = tested on: CAKI-1 renal
[8] = tested on: A498 renal
[9] = tested on: CCRF-CEM leukemia
[10] = tested on: MOLT-4 leukemia

Row | SMILES | growth [1] | growth [2] | growth [3] | growth [4] | growth [5] | growth [6] | growth [7] | growth [8] | growth [9] | growth [10]
1 | N#C/C(Sc1nc2sc3c(c2c(=O)n1Cc1ccccc1)CCCC3)=C1/SC=C(c2ccc(Cl)cc2)N1c1ccccc1 | 106% | 106% | 98% | 63.7% | 107% | 92.7% | 91.4% | 120% | 0.897% (active) | 92.3%
2 | CN1CCN(Cc2ccc(NC(=O)c3cncc(C#Cc4c(N)ncc5ccccc45)c3)cc2C(F)(F)F)CC1 | -79.2% (active) | -34.8% (active) | -97.4% (active) | -78.8% (active) | -97.6% (active) | -91.5% (active) | -66.2% (active) | -63.2% (active) | -7.03% (active) | -41.3% (active)
3 | C#C[C@]1(O)CC[C@H]2[C@@H]3CC=C4c5sc(-c6cccc(C)c6)nc5CC[C@]4(C)[C@H]3CC[C@@]21C | 86.9% | 68% | 71.3% | 34.1% | 110% | 63.7% | 27.2% | 94.9% | 49.6% | 44.2%
4 | Nc1nc(N)c2c(n1)NC(c1cccc(Nc3ccnc4cc(C(F)(F)F)ccc34)c1)CC(c1ccc(Cl)cc1)=N2 (stereo not given) | 42.7% | 50.8% | 63.9% | 62.7% | 87.4% | 72.7% | 45.5% | 82% | 19.2% | 7.52% (active)
5 | CCOc1cc(\C=N/N=C(N)/C(N)=N\N=C/c2ccc(O)c(OCC)c2)ccc1O | 126% | 106% | 101% | 88.7% | 127% | 96.5% | 94.5% | 106% | 49.7% | 59.2%
6 | CC1=NC(=S)NC(c2ccccc2)/C1=C1/CC(c2ccccc2O)NN1 (stereo not given) | 108% | 95.7% | 97.5% | 73.1% | 138% | 101% | 84.8% | 93.8% | 99.1% | 99.9%
7 | CCCC1Cc2cc(-n3nc(C)c4c3CC(C)(C)CC4=O)cc(NC3CCC(O)CC3)c2C(=O)N1 (stereo not given) | 48.7% | 62.8% | 38% | 28.9% | 38.2% | 29.3% | 30.4% | 37.6% | 35% | 16.8%
8 | C=CCn1c(SCC(=O)Nc2ccc(C(=O)/C=C/c3ccc(Cl)cc3)cc2)nnc1-c1ccccc1 | 109% | 92.3% | 92.8% | 76.5% | 87.9% | 99.9% | 92.6% | 99.5% | 85.6% | 68.6%
9 | CN1C(=O)N(C)C2C1NN=c1s/c(=C\c3ccc(F)cc3)c(=O)n12 (stereo not given) | 48.6% | 63.8% | 36.3% | 39.8% | 65.1% | 39.2% | 29.1% | 9.72% (active) | 18.1% | 23.2%
10 | O=C1CC2C=CCN2C=C1NC(=O)c1ccccc1 (stereo not given) | 118% | 94.6% | 99.5% | 98.2% | 93.5% | 104% | 101% | 102% | 109% | 96.3%
11 | CCN(CC)c1ccc(/C=N/NC(=O)c2ccccc2Nc2ccnc(C(F)(F)F)c2)c(O)c1 | 94.1% | 30.5% | 22.2% | 16% | 33.3% | 11.9% | 56.9% | 47.8% | 14.5% | 59.6%
12 | C#C[C@]1(O)CC[C@H]2[C@@H]3CC=C4c5sc(-c6ccccc6)nc5CC[C@]4(C)[C@H]3CC[C@@]21C | 92% | 92.8% | 88.2% | 77% | 126% | 85.6% | 55.2% | 91% | 67.4% | 63.8%
13 | COc1cccc(-c2nn(-c3ccccc3)cc2-c2ccnc(-c3cccnc3)c2)c1 | 87.4% | 93.3% | 101% | 62.1% | 104% | 92.6% | 102% | 98.6% | 99% | 88.1%
14 | COC(=O)c1nc(-c2ccccc2)oc1S(=O)(=O)NCC(c1ccc(Cl)cc1)N1CCCCC1 (stereo not given) | 93.8% | 104% | 75.5% | 61.2% | 67.3% | 68.2% | 49.4% | 96.4% | -19.2% (active) | 1.79% (active)
15 | COC(=O)c1nc(-c2ccccc2)oc1S(=O)(=O)N1CCN(c2ccc(OC)cc2)CC1 | 106% | 88.2% | 85.4% | 66.1% | 68.1% | 66.4% | 79.3% | 121% | -11.9% (active) | 25.1%
16 | Cc1nn(C)c2ncnc(Nc3ccccc3Br)c12 | 100% | 60.6% | 98.8% | 96.8% | 97% | 106% | 102% | 71.4% | 93.3% | 95.9%
17 | C=C1/C(=C\C=C2/CCC[C@]3(C)[C@@H]([C@H](C)CCCC(C)(C)O)CC[C@@H]23)C[C@@H](OC(=O)CBr)C[C@@H]1O | 99.7% | 52.4% | 85.2% | -100% (active) | 88.2% | -29.7% (active) | -30.4% (active) | 86.2% | -50.7% (active) | -52.6% (active)
18 | Cc1ccc(OCCOCCOCCOCCOc2ccc(C)n(O)c2=S)c(=S)n1O | 12.1% | 17.3% | 13.1% | -1.11% (active) | 33.3% | 12.7% | 8.11% (active) | 29.6% | 1.1% (active) | 6.72% (active)
19 | COC(CCP(=O)(c1ccccc1)c1ccccc1)(C(=O)c1ccccc1)c1ccccc1 (stereo not given) | 34.7% | 59.2% | 96.7% | 33.4% | 81.1% | 71.5% | 87.1% | 83.4% | 35.4% | 18.3%
20 | Nc1ccc(N)c2c1C(=O)c1cccc([N+](=O)[O-])c1C2=O | 53.7% | 38.2% | 25.9% | 33.4% | 45.3% | 15.9% | 5.03% (active) | -73.8% (active) | 48.3% | 46.5%
21 | COc1cc(-c2c(-c3ccccc3)c[nH]c2C(=O)NCCCO)c(OC)c2c1OCO2 | 109% | 99.2% | 97.1% | 85.7% | 99% | 98.9% | 91.1% | 74.6% | 88.8% | 92.5%
22 | FC(F)(F)c1cccc(-c2nnn(Cc3cc(-c4cccc(Cl)c4)no3)n2)c1 | 114% | 115% | 101% | 85.7% | 109% | 107% | 98.9% | 103% | 96.1% | 107%
23 | Cc1ccc(Nc2nc(N)nc(N)c2N=O)cc1Cl | 85.8% | 81.5% | 90% | 56.5% | 96.2% | 72.2% | 82.2% | 119% | 89.8% | 68.7%
24 | COc1ccc(/C(C)=C(\c2ccc(Cl)cc2)c2ccc(OCCCN(C)C)cc2)cc1 | 90.4% | 88.6% | 79.9% | 64.5% | 94.7% | 91.9% | 67.1% | 93.4% | 53.1% | 55.8%
25 | C#CCOc1cccc(Nc2c(Cl)c(CCl)nc3ccc(Oc4ccccc4)cc23)c1 | 37.4% | 76.5% | 5.93% (active) | 61.7% | 76.5% | 63.5% | 76.1% | 99.7% | 9.4% (active) | 14%
26 | CN(C)C(=S)NN=C(c1ccccn1)c1ccccn1 | 13.4% | -15.7% (active) | 28.5% | 20.7% | 6.04% (active) | 16.8% | 30% | -11% (active) | -34.3% (active) | -2.95% (active)
27 | CCN(CC)CCCNc1cc(OC)cc2cccnc12 | 109% | 107% | 97.7% | 91.6% | 109% | 110% | 103% | 81.5% | 114% | 104%
